Assay results taken from ChEMBL document CHEMBL3988442, “University of Dundee, Small-Polar-MMV Screening Library” (2021).

Legend:
[1] = target: T1, Aspartate--tRNA(Asp/Asn) ligase (Mycobacterium tuberculosis (strain ATCC 25618 / H37Rv)) (UniProt P9WFW3); test: Assay for Asp RNA synthetase-1 from Mycobacterium tuberculosis; type: functional; set-up: scale not given: direction of the effect not stated beside the values; details: 30 µM; further: in the data most compounds retested in dose-response had high values
T1 sequence (whole entry): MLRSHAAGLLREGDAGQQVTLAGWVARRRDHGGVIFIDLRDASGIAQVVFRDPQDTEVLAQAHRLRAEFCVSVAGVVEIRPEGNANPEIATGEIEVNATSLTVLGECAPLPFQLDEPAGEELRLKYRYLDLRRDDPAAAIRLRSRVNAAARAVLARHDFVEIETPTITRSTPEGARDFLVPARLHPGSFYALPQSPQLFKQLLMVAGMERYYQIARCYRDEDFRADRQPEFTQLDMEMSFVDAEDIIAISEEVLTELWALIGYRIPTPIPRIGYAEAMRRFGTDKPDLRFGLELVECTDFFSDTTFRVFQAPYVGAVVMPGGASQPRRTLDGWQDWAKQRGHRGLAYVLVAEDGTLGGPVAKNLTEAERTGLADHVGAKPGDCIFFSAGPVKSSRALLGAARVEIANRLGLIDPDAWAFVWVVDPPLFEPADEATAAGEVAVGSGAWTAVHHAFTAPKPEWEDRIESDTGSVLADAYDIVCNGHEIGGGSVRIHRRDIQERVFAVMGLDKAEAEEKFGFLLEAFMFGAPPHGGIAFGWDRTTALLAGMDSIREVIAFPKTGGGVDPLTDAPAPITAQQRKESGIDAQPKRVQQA

[2] = target: Shiga toxin 2 (Escherichia coli O157:H7) (UniProt P09385+P09386); test: E. coli 0.157:H7 Shiga Toxin SOP - stx2 screening assay; type: functional; set-up: scale not given: direction of the effect not stated beside the values; details: 30 µM

Row | SMILES | Percent Effect [1] [%] | Percent Effect [2] [%]
1 | Cc1ccc(C(=O)CCC(=O)N2CCC(c3nncn3C)CC2)cc1 | 2.31 | -30.7
2 | COCCN1CCC(CNC(=O)C2(c3cccc(C)c3)CC2)CC1 | 5.2 | -5.28
3 | CN(C)CCN1CCOCC2(C1)CN(Cc1ccsc1)CCO2 (configuration not stated) | 6.63 | 3.8
4 | CCCc1n[nH]cc1C(=O)N1CCC(c2nccn2CCOC)CC1 | -6.36 | 10
5 | Cc1cc(C)nc(NC(=O)C(C)Oc2ccc3c(c2)OCO3)n1 (configuration not stated) | 12.6 | -50
6 | Cc1ccc2oc(C(=O)N3CCC(C(=O)N4CCCC4)CC3)cc2n1 | 1.57 | -16.4
7 | COC(=O)c1cccn1C1CCN(C(=O)c2cc(C)ccc2O)CC1 | 3.4 | 21.2
8 | NC(=O)Cc1ccc(NC(=O)C2CCOCC2)cc1 | 1.11 | 20.8
9 | Cc1noc(C(C)C)c1C(=O)NCC(c1cccc(F)c1)N(C)C (configuration not stated) | -4.05 | 8.91
10 | COc1ncccc1C(=O)N1CCCC(c2cc(C)[nH]n2)C1 (configuration not stated) | -4.25 | 5.54
11 | COCC1CN(C(=O)c2cccn2C)Cc2ncnn2C1 (configuration not stated) | 12.6 | -34.6
12 | CCc1nc2n(n1)CC(NCC(=O)Nc1ccc(Cl)cn1)CC2 (configuration not stated) | 0.314 | 2.33
13 | CN(C)c1ccc(CNC(=O)c2ccc(Cl)cc2F)cc1 | -7.82 | 0.494
14 | Cc1cnn(CC2CCCN2C(=O)c2nccc3ccccc23)c1 (configuration not stated) | 3.06 | 28
15 | Cc1cc(C)cc(-c2cccc(CC3(C(=O)O)CCOCC3)c2)c1 | 2.93 | -30
16 | CCC(=O)N1CCN(Cc2cc(-c3ccncc3)nn2C)CC1 | -0.849 | -10.7
17 | O=C(CCn1cncn1)NC1(c2cccc(Br)c2)CCC1 | 8.08 | -21.1
18 | CN1CCOC(CNCc2coc(-c3ccccc3)n2)C1 (configuration not stated) | -1.77 | -3.88
19 | CC(C)CCN1CCNC(=O)C1CC(=O)N1CCc2sccc2C1 (configuration not stated) | -3.89 | -7.76
20 | Cc1cccc(N2CCN(C(=O)Nc3cnn(CC(N)=O)c3)CC2)c1 | -2.01 | -45.6
21 | CC(C)CC1SCC(=O)Nc2c1cnn2-c1ccc(F)cc1 (configuration not stated) | -3.46 | 0.343
22 | CCS(=O)(=O)N1CCO[C@H]2[C@H](OCCCn3cccn3)CC[C@@H]21 | 0.786 | -17.2
23 | CCCc1nc(C)c(C(=O)NCCN2CCN(CC)CC2)s1 | -0.278 | -15.4
24 | CN(C)C(=O)NC1COC2(CCN(Cc3nccn3C)CC2)C1 (configuration not stated) | 2.7 | -6.31
25 | Cn1ccc(C(=O)N2CCC(Cc3cccc4cccnc34)C2)n1 (configuration not stated) | -7.19 | 15.7
26 | Cc1cnnn1Cc1ncn2c1CN(Cc1cccs1)CCC2 | -1.27 | -3.58

Row | SMILES | Percent Effect [1] [%] | Percent Effect [2] [%]
27 | COCC(=O)N1CC[C@@H](N2CCOCC2)[C@@H]1Cc1ccccc1 | 9.38 | -28.8
28 | Cc1csc(CNC(=O)Nc2cc(C(F)(F)F)c[nH]c2=O)n1 | -5.12 | 8.58
29 | CSCc1cccc(C(=O)N2CCN(CC(C)O)CC2)c1 (configuration not stated) | -0.819 | 7.3
30 | COCc1c(C(=O)NC2CCCC2)nnn1-c1ccc(C)cc1 | -4.96 | 10.2
31 | CC(C)C1CN(C(=O)c2nccnc2N)CCS1 (configuration not stated) | 13 | -15.2
32 | CS(=O)(=O)NCc1nnc2n1CCN(CC1CC1)C2 | 2.77 | 4.81
33 | CC(=O)N1CC[C@H]2OCC[C@@]2(C(=O)NCc2ccco2)C1 | 0.379 | -17.2
34 | CC(C)(C(=O)NCC1CC1)c1ccccc1F | -1.98 | -2.97
35 | Cc1nc(CN2C(=O)CC[C@H]3[C@@H]2CCN3C(=O)c2ccsc2)cs1 | -4.11 | -2.73
36 | Cc1cccc(C2(CNC(=O)CCNS(C)(=O)=O)CCCC2)c1 | -6.94 | -8.2
37 | COC(=O)c1ccc(N2CCN(CCN3CCOCC3)C(C)C2)cc1 (configuration not stated) | -8.26 | 32.4
38 | c1csc(-c2nc(CN3CCn4c(nnc4C4CC4)C3)co2)c1 | -3.42 | 1.36
39 | COc1ccc2c(c1)C1(CCN(Cc3ccoc3)CC1)N(C)CC2 | 0.685 | -9.8
40 | Cc1cnn(CC2CN(CC(=O)N(C)Cc3cccs3)CCO2)c1 (configuration not stated) | -5.6 | -8.69
41 | Cn1cc(-c2nc(CN3CCN(CCO)CC3)cs2)cn1 | -2.15 | 22.1
42 | Cn1cc(CN2CCN(Cc3nccn3C)CC2)cn1 | -2.81 | -37.2
43 | Cc1csc(CNC(=O)NC2CCN(c3ncccn3)CC2)n1 | 2.39 | -1.46
44 | CS(=O)(=O)c1ccccc1C(=O)NCC1Cc2ccccc2O1 (configuration not stated) | 9.98 | -13
45 | CCc1nccn1C1CCCN(C(=O)c2csc(COC)n2)C1 (configuration not stated) | 4.12 | -14.9
46 | Cn1cnc2c1CCN(Cc1cccc(OCC(N)=O)c1)C2 | -4.08 | -24.5
47 | CCn1cc(NC(=O)NCc2ccc3c(c2)OCCO3)cn1 | 1.48 | -43.3
48 | CCc1nc(C2CCCN2C(=O)c2ncoc2CC)no1 (configuration not stated) | -3.37 | 4.73
49 | CC(C)c1nnc2n1CCN(CCCS(=O)(=O)c1ccccc1)C2 | -5.16 | -15.3
50 | Cc1nc(C)n(CC2CCCN2CC(=O)NCc2ccco2)n1 (configuration not stated) | 4.57 | -5.68
51 | Cc1cc(C2CCCN2Cc2cc(=O)n(C)c(=O)n2C)on1 (configuration not stated) | 0.485 | 14.1
52 | NC(=O)N1CCC2(CCN(Cc3cccc(F)c3)CC2)CC1 | -3.39 | -34.5

Row | SMILES | Percent Effect [1] [%] | Percent Effect [2] [%]
53 | Cc1nc(C)n(CC2CCCN(c3ncnc4ccsc34)C2)n1 (configuration not stated) | 0.756 | 28.8
54 | CSCCC(=O)N1CCCC1c1ccsc1 (configuration not stated) | 2.62 | 4.03
55 | COc1c(C2CCCN2C(=O)c2ccc3cc[nH]c3c2)c(C)nn1C (configuration not stated) | -1.15 | 3.54
56 | CC(C)CN1CCN(C)C2(CCN(Cc3ccsc3)CC2)C1=O | 1.25 | -3.28
57 | Cc1nc(CO[C@@H]2CN(Cc3cnn(C)c3)[C@@H]3COC[C@@H]32)cs1 | -6.31 | -3.46
58 | CCn1cc(CN2CCCN(C(=O)CCc3ccncc3)CC2)cn1 | 0.516 | -80.5
59 | Cn1cc(C(=O)N[C@@H]2CN(Cc3cccs3)[C@@H]3CCCO[C@@H]32)cn1 | 1.75 | -2.87
60 | c1ccc(CCN2CCOC(Cn3cccn3)C2)nc1 (configuration not stated) | -0.259 | 0.927
61 | CCOc1ccc(C2CC(=O)Nc3c2c(=O)nc2sccn32)cc1 (configuration not stated) | 0.813 | -16.9
62 | CC(NC(=O)N1CCN(CCc2ccccc2)CC1)c1nncn1C (configuration not stated) | -7.6 | -13.8
63 | O=C(NCc1ccccn1)[C@H]1COC[C@H]2CN(Cc3ccoc3)C[C@H]21 | -0.779 | -0.902
64 | O=C(Nc1nccs1)N1CCCC(N2CCNC2=O)C1 (configuration not stated) | 0.977 | -10.1
65 | Cc1noc(C)c1C(=O)NCc1ccnc(OCC(F)(F)F)c1 | -0.189 | 10.8
66 | CCC1=N[C@@]2(CC[C@@H]3CN(C(=O)Nc4ccc(F)cc4)C[C@@H]32)C(=O)N1 | 0.408 | 5.29
67 | CC(C)C(=O)N1CCN(C(=O)c2cc(C(C)C)on2)[C@H]2CS(=O)(=O)C[C@H]21 | -1.39 | -14.2
68 | O=C(c1ccccn1)N1Cc2nccn2CC(COc2cccnc2)C1 (configuration not stated) | 3.15 | -14.8
69 | O=C(Cn1c(=O)n(Cc2ccco2)c2ncccc21)Nc1ccccn1 | 8.2 | 3.73
70 | CNC(=O)[C@@]12CCO[C@@H]1CCN(Cc1scnc1C)C2 | -0.714 | -2.91
71 | O=C(CCc1cnn(-c2ccccc2)c1)N1CCCC(n2cccn2)C1 (configuration not stated) | -0.589 | 26.2
72 | COC(=O)c1cccc(NC(=O)CN2CCN(S(C)(=O)=O)CC2)c1 | 1.93 | 10.4
73 | O=C(Cc1ccccn1)N1CCc2nc(-c3cnccn3)nc(O)c2C1 | -2.49 | 4.64
74 | Cc1ccc([C@@H]2CN(S(=O)(=O)C(C)C)C[C@H]2N(C)C)cc1 | 0.183 | 12.9
75 | O=C1NC(c2ccccc2)=N[C@@]12CC[C@@H]1CN(Cc3ccccc3)C[C@@H]12 | 0.728 | -14.6
76 | N#Cc1ccccc1OCCN1CCn2c(nnc2C2CC2)C1 | -1.13 | -21.3
77 | CN(Cc1ccccc1Br)C(=O)Cn1nc(-c2ccc(F)cc2)oc1=O | 7.4 | -11.3
78 | Cc1ncc(CNC(=O)N(C)C2CCN(c3ccccc3)C2=O)s1 (configuration not stated) | -3.19 | 24.6

Row | SMILES | Percent Effect [1] [%] | Percent Effect [2] [%]
79 | O=C(CC1CN(Cc2ccccc2)CCO1)NC1CCCC1 (configuration not stated) | -3.53 | 1.42
80 | CC(O)CN1CCN(C(=O)c2ccc3c(c2)COC3)CC1 (configuration not stated) | -4.85 | -19.4
81 | CC(C)COC(C)C(=O)N1CCN(S(C)(=O)=O)CC1 (configuration not stated) | -6.93 | -2.13
82 | Cc1nn(C)c(N(C)C)c1CNC1CCOc2c(F)cccc21 (configuration not stated) | -0.433 | 30.8
83 | CC(C(=O)NCc1ccc(-n2cncn2)nc1)n1ccnc1 (configuration not stated) | 5.56 | 19.8
84 | CC(C)(C)c1nc(CN2CCCC2Cn2cccn2)no1 (configuration not stated) | -2.09 | -50.8
85 | Cc1ccc(CN2CCCC3(CCN(S(=O)(=O)N(C)C)C3)C2)o1 (configuration not stated) | 0.162 | 10.6
86 | Cc1nn(C)c(C)c1CCC(=O)N1CCCC1Cn1cccn1 (configuration not stated) | -0.943 | 2.75
87 | Cc1cc(C(=O)N2CCCC(c3noc(C)n3)C2)[nH]n1 (configuration not stated) | -4.2 | -22.4
88 | CC(C)c1nn(C)c(Cl)c1CNCc1ccc2c(c1)OCCO2 | 5.79 | 32.9
89 | Cc1ncsc1C(=O)N1CCCC(c2noc(C(C)C)n2)C1 (configuration not stated) | -6.6 | -6.13
90 | O=C(CN1CCc2ccccc21)Nc1ccc(OC(F)F)cc1 | 0.418 | -7.39
91 | CCc1noc(C(C)N2CCOCC2)n1 (configuration not stated) | -10.8 | 6.48
92 | Cc1ncc(-c2ccnc(N3CCCCCC3)n2)c(-c2cccnc2)n1 | 7.25 | -25.4
93 | O=C(Cn1nc(-c2cccs2)ccc1=O)N1CCCCCC1 | 1.6 | -0.139
94 | c1cncc(C2COC3(CCN(CC4CC4)CC3)C2)c1 (configuration not stated) | -0.915 | -13.1
95 | CCCNC(=O)CN1CCC(C(=O)Nc2cnn(CC)c2)CC1 | 0.927 | 20.3
96 | CC(C(=O)N1CCC(Nc2cccnn2)CC1)n1ccnc1 (configuration not stated) | 7.4 | 0.729
97 | Cc1cccc(Cn2ccc(NS(C)(=O)=O)n2)c1 | 6.96 | -21.6
98 | O=C(NCCN1CCOCC1)c1cc(-c2ccc3c(c2)CCO3)n[nH]1 | 2.35 | -67.8
99 | CCc1noc(CN2CCN(C(=O)N(C)C)CC2)n1 | -1.26 | 5.9
100 | Cc1nn(C)c(C)c1C1CCCN1C(=O)c1ccc(CN(C)C)cc1 (configuration not stated) | -2.88 | -14
101 | O=C(c1nn(-c2ccccc2F)cc1O)N1CCCC1 | 3.09 | 16
